# Assay results taken from the supplement of paper PMC8728848.
# Shown is part of a subset that was picked to be rich in the strongest signals.
# B1: Gz-CVNH (Gibberella zeae) (protein)
# chain: MGSSHHHHHHSSGLVPRGSHMGNFHESSNNIWLEDGHILHAECGNGEGDYVESTLDLDYYIGNDDGSFSWGGENFSGSASNITLDIEGDDNIPVLRAELNPMDGDPVEANVNLSERIGNDCGTLIFLA
# Key:
# Test in all cases: glycan array binding signal (z-score within array); higher = stronger binding
# Settings in all cases: glycan notation: IUPAC condensed, linker removed
# Fuc(a1-2)Gal(b1-4)GlcNAc = biological target: Fuc(a1-2)Gal(b1-4)GlcNAc
# Method in brief: (§1)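 The Consortium for Functional Glycomics database supplied 3228 glycan arrays, of which those lacking an available protein sequence were dropped. The binding signal, a within-array Z-score, was averaged across arrays of the same protein sequence and across linkers. Negative scores can be read as non-binding.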
# [1] = biological target: Fuc(a1-2)Gal(b1-4)GlcNAc(b1-2)[Fuc(a1-2)Gal(b1-4)GlcNAc(b1-4)]Man(a1-3)[Fuc(a1-2)Gal(b1-4)GlcNAc(b1-2)Man(a1-6)]Man(b1-4)GlcNAc(b1-4)GlcNAc
# Method in brief: as §1
# [2] = biological target: Fuc(a1-2)[Gal(a1-3)]Gal(b1-4)[Fuc(a1-3)]Glc
# Method in brief: as §1
# [3] = biological target: Fuc(a1-2)[GalNAc(a1-3)]Gal(b1-3)GlcNAc(b1-2)Man(a1-3)[Fuc(a1-2)[GalNAc(a1-3)]Gal(b1-3)GlcNAc(b1-2)Man(a1-6)]Man(b1-4)GlcNAc(b1-4)GlcNAc
# Method in brief: as §1
# [4] = biological target: Fuc(a1-3)[Gal(b1-4)]GlcNAc
# Method in brief: as §1
# [5] = biological target: Fuc(a1-3)[Gal(b1-4)]GlcNAc(b1-3)Gal(b1-3)[Fuc(a1-4)]GlcNAc
# Method in brief: as §1
# [6] = biological target: Gal(a1-3)[Gal(a1-4)]Gal(b1-4)GlcNAc
# Method in brief: as §1
# Gal(a1-6)Glc = biological target: Gal(a1-6)Glc
# Method in brief: as §1
# [7] = biological target: Gal(b1-3)GlcNAc(b1-2)[Gal(b1-3)GlcNAc(b1-6)]Man(a1-6)[Gal(b1-3)GlcNAc(b1-2)Man(a1-3)]Man(b1-4)GlcNAc(b1-4)GlcNAc
# Method in brief: as §1
# [8] = biological target: Gal(b1-4)GlcNAc(b1-2)[Gal(b1-4)GlcNAc(b1-6)]Man(a1-6)[Gal(b1-4)GlcNAc(b1-2)Man(a1-3)]Man(b1-4)GlcNAc(b1-4)GlcNAc
# Method in brief: as §1
# [9] = biological target: Gal(b1-4)GlcNAc(b1-3)Gal(b1-4)Glc
# Method in brief: as §1
# [10] = biological target: Gal(b1-4)GlcNAc(b1-3)Gal(b1-4)[Fuc(a1-3)]GlcNAc(b1-3)Gal(b1-4)[Fuc(a1-3)]GlcNAc
# Method in brief: as §1
# Gal3S(b1-4)GlcNAc = biological target: Gal3S(b1-4)GlcNAc
# Method in brief: as §1
# [11] = biological target: Gal3S(b1-4)[Fuc(a1-3)]Glc6S
# Method in brief: as §1
# GalNAc(b1-3)Gal = biological target: GalNAc(b1-3)Gal
# Method in brief: as §1
# [12] = biological target: GalNAc(b1-3)Gal(a1-4)Gal(b1-4)GlcNAc(b1-3)Gal(b1-4)Glc
# Method in brief: as §1
# [13] = biological target: GlcNAc(a1-4)Gal(b1-4)GlcNAc(b1-3)Gal(b1-4)GlcNAc(b1-3)Gal(b1-4)GlcNAc
# Method in brief: as §1
# [14] = biological target: GlcNAc(b1-2)Man(a1-3)[GlcNAc(b1-2)Man(a1-6)]Man(b1-4)GlcNAc(b1-4)GlcNAc
# Method in brief: as §1
# [15] = biological target: GlcNAc(b1-2)[GlcNAc(b1-4)]Man(a1-3)[GlcNAc(b1-4)][GlcNAc(b1-2)[GlcNAc(b1-6)]Man(a1-6)]Man(b1-4)GlcNAc(b1-4)GlcNAc
# Method in brief: as §1
# [16] = biological target: GlcNAc(b1-3)Gal(b1-4)GlcNAc(b1-3)Gal(b1-4)GlcNAc
# Method in brief: as §1
# Kdn(a2-3)Gal(b1-3)GalNAc = biological target: Kdn(a2-3)Gal(b1-3)GalNAc
# Method in brief: as §1
# Kdn(a2-3)Gal(b1-4)GlcNAc = biological target: Kdn(a2-3)Gal(b1-4)GlcNAc
# Method in brief: as §1
# [17] = biological target: Man(a1-2)Man(a1-2)Man(a1-3)Man
# Method in brief: as §1
# [18] = biological target: Man(a1-2)Man(a1-2)Man(a1-6)[Man(a1-3)]Man
# Method in brief: as §1
# [19] = biological target: Man(a1-2)Man(a1-3)[Man(a1-2)Man(a1-6)]Man
# Method in brief: as §1
# [20] = biological target: Man(a1-2)Man(a1-3)[Man(a1-2)Man(a1-6)]Man(a1-6)[Man(a1-2)Man(a1-2)Man(a1-3)]Man
# Method in brief: as §1
# [21] = biological target: Man(a1-2)Man(a1-3)[Man(a1-2)Man(a1-6)]Man(a1-6)[Man(a1-2)Man(a1-2)Man(a1-3)]Man(b1-4)GlcNAc(b1-4)GlcNAc
# Method in brief: as §1
# [22] = biological target: Man(a1-2)Man(a1-3)[Man(a1-6)]Man(a1-6)[Man(a1-2)Man(a1-3)]Man(b1-4)GlcNAc(b1-4)GlcNAc
# Method in brief: as §1
# [23] = biological target: Man(a1-2)Man(a1-6)[Man(a1-3)]Man(a1-6)[Man(a1-2)Man(a1-2)Man(a1-3)]Man
# Method in brief: as §1
# [24] = biological target: Man(a1-2)Man(a1-6)[Man(a1-3)]Man(a1-6)[Man(a1-2)Man(a1-2)Man(a1-3)]Man(b1-4)GlcNAc(b1-4)GlcNAc
# Method in brief: as §1
# [25] = biological target: Man(a1-3)[Man(a1-6)]Man(a1-6)[Man(a1-2)Man(a1-3)]Man(b1-4)GlcNAc(b1-4)GlcNAc
# Method in brief: as §1
# [26] = biological target: Man(a1-3)[Man(a1-6)]Man(b1-4)GlcNAc(b1-4)GlcNAc
# Method in brief: as §1
# [27] = biological target: Neu5Ac(a2-3)Gal(b1-3)[Fuc(a1-4)]GlcNAc(b1-3)Gal(b1-3)[Fuc(a1-4)]GlcNAc
# Method in brief: as §1
# [28] = biological target: Neu5Ac(a2-3)Gal(b1-4)GlcNAc(b1-6)[Gal(b1-3)]GalNAc
# Method in brief: as §1
# [29] = biological target: Neu5Ac(a2-6)Gal(b1-4)GlcNAc(b1-2)Man(a1-3)[GlcNAc(b1-2)Man(b1-4)GlcNAc(b1-2)Man(a1-6)]Man(b1-4)GlcNAc(b1-4)GlcNAc
# Method in brief: as §1
# [30] = biological target: Neu5Ac(a2-6)GlcNAc(b1-4)GlcNAc(b1-4)GlcNAc
# Method in brief: as §1
# [31] = biological target: Neu5Ac(a2-8)Neu5Ac(a2-3)Gal(b1-3)GalNAc(b1-4)[Neu5Ac(a2-8)Neu5Ac(a2-3)]Gal(b1-4)Glc
# Method in brief: as §1
# [32] = biological target: Neu5Ac(a2-8)Neu5Ac(a2-8)Neu5Ac(a2-3)Gal(b1-4)Glc
# Method in brief: as §1
# [33] = biological target: Neu5Ac(a2-8)Neu5Ac(a2-8)Neu5Ac(a2-8)Neu5Ac(a2-3)[GalNAc(b1-4)]Gal(b1-4)Glc
# Method in brief: as §1
# Neu5Ac(b2-6)GalNAc = biological target: Neu5Ac(b2-6)GalNAc
# Method in brief: as §1
# [34] = biological target: Neu5Gc(a2-3)Gal(b1-3)[Fuc(a1-4)]GlcNAc
# Method in brief: as §1
# Neu5Gc(a2-3)Gal(b1-4)Glc = biological target: Neu5Gc(a2-3)Gal(b1-4)Glc
# Method in brief: as §1
binder,measurement,setting,value
B1,glycan array binding signal (z-score),Fuc(a1-2)Gal(b1-4)GlcNAc,-0.133
same,glycan array binding signal (z-score),[1],-0.106
same,glycan array binding signal (z-score),[2],-0.109
same,glycan array binding signal (z-score),[3],-0.121
same,glycan array binding signal (z-score),[4],-0.14
same,glycan array binding signal (z-score),[5],-0.114
same,glycan array binding signal (z-score),[6],-0.135
same,glycan array binding signal (z-score),Gal(a1-6)Glc,-0.128
same,glycan array binding signal (z-score),[7],-0.096
same,glycan array binding signal (z-score),[8],-0.094
same,glycan array binding signal (z-score),[9],-0.114
same,glycan array binding signal (z-score),[10],-0.14
same,glycan array binding signal (z-score),Gal3S(b1-4)GlcNAc,-0.166
same,glycan array binding signal (z-score),[11],0.005
same,glycan array binding signal (z-score),GalNAc(b1-3)Gal,-0.146
same,glycan array binding signal (z-score),[12],-0.132
same,glycan array binding signal (z-score),[13],-0.131
same,glycan array binding signal (z-score),[14],-0.129
same,glycan array binding signal (z-score),[15],-0.112
same,glycan array binding signal (z-score),[16],-0.14
same,glycan array binding signal (z-score),Kdn(a2-3)Gal(b1-3)GalNAc,-0.14
same,glycan array binding signal (z-score),Kdn(a2-3)Gal(b1-4)GlcNAc,-0.117
same,glycan array binding signal (z-score),[17],3.53
same,glycan array binding signal (z-score),[18],7.75
same,glycan array binding signal (z-score),[19],1.63
same,glycan array binding signal (z-score),[20],12.7
same,glycan array binding signal (z-score),[21],2.82
same,glycan array binding signal (z-score),[22],5.4
same,glycan array binding signal (z-score),[23],9.9
same,glycan array binding signal (z-score),[24],8.33
same,glycan array binding signal (z-score),[25],1.34
same,glycan array binding signal (z-score),[26],-0.119
same,glycan array binding signal (z-score),[27],-0.074
same,glycan array binding signal (z-score),[28],-0.115
same,glycan array binding signal (z-score),[29],-0.09
same,glycan array binding signal (z-score),[30],-0.14
same,glycan array binding signal (z-score),[31],-0.156
same,glycan array binding signal (z-score),[32],-0.128
same,glycan array binding signal (z-score),[33],-0.142
same,glycan array binding signal (z-score),Neu5Ac(b2-6)GalNAc,-0.108
same,glycan array binding signal (z-score),[34],-0.134
same,glycan array binding signal (z-score),Neu5Gc(a2-3)Gal(b1-4)Glc,-0.113
